Results: PubChem BioAssay (EPA / NIEHS)
Where “and” joins values, the source holds several entries; their conditions need not be identical. Identical values can stand only once. Results filed as inconclusive are left out. Some compounds were tested as several samples or in several runs, with calls that do not always agree. Calls of active or inactive are those of the source. Rule for the calls, unless noted: active = hit-call score of the fitted dose curve at least 0.9, where 1 is the maximum; inconclusive = response in the unintended direction; inactive = score below 0.9.

Tests used:
[1] = biological target: Glucocorticoid receptor (Homo sapiens) (UniProt P04150); assay: ATG_GR_TRANS: Attagene TRANS-FACTORIAL HepG2 Assay for human Glucocorticoid Receptor (GR) (AID 2282978); details: HepG2 Attagene TRANS GR reporter, mRNA transcription;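 note: activators score as hits since higher reporter transcript over DMSO is fitted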
Method in brief: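 Transiently transfected HepG2 cells express chimeric NR-GAL4 proteins acting on GAL4-UAS reporter units. Compounds are applied for 24 h. mRNA induction over DMSO is measured by capillary electrophoresis.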

[2] = biological target: Bile acid receptor (Homo sapiens) (UniProt Q96RI1); assay: ATG_FXR_TRANS: Attagene TRANS-FACTORIAL HepG2 Assay for Farnesoid X Receptor (FXR) (AID 2282979); details: HepG2 Attagene TRANS FXR-GAL4 reporter transcription;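 note: hits raise reporter mRNA above DMSO so AC50 marks FXR activation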
Method in brief: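 Chimeric FXR-GAL4 activity in transiently transfected human HepG2 liver cells is scored as induction of reporter mRNA after 24 h of dosing. Detection uses RT-PCR with fluorescent labelling and capillary electrophoresis, with DMSO serving as baseline.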

[3] = biological target: Oxysterols receptor LXR-alpha (Homo sapiens) (UniProt Q13133); assay: ATG_LXRa_TRANS: Attagene TRANS-FACTORIAL HepG2 Assay for human Liver X Receptor alpha (LXRa) (AID 2282980); details: HepG2 Attagene TRANS reporter, LXRa transactivation
Method in brief: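 Transient HepG2 transfectants, 24 h dosing, RT-PCR/CE mRNA reporter quantitation; gain-of-signal vs DMSO.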

[4] = biological target: Oxysterols receptor LXR-beta (Homo sapiens) (UniProt P55055); assay: ATG_LXRb_TRANS: Attagene TRANS-FACTORIAL HepG2 Assay for human Liver X Receptor beta (LXRb) (AID 2282981); details: HepG2 Attagene TRANS GAL4-LXRb reporter, mRNA
Method in brief: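 Measures induction of a Gal4-driven reporter transcript in HepG2 cells expressing an exogenous LXRb-Gal4 fusion. Cells are exposed to compound for 24 h before RNA isolation and RT-PCR with capillary electrophoresis detection.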

[5] = ATG_M_06_TRANS: Attagene TRANS-FACTORIAL HepG2 Assay for M06 Transcription Factor (Internal Marker) (AID 2282983); details: HepG2 Attagene TRANS M06 internal marker reporter;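 for AC50: potency for rise in reporter mRNA above DMSO baseline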
Method in brief: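 Human liver HepG2 cells bearing transiently transfected chimeric NR-GAL4 reporter units were treated with chemicals for 24 h. Total RNA was reverse-transcribed, reporter sequences amplified and labelled, then quantified by capillary electrophoresis. Activity was fitted upward relative to DMSO.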

[6] = ATG_M_32_TRANS: Attagene TRANS-FACTORIAL HepG2 Assay for M32 Transcription Factor (Internal Marker) (AID 2282984); details: HepG2 Attagene TRANS M32 internal marker reporter;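 note: transcript level of a background control reporter unit measured by RT-PCR and capillary electrophoresis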
Method in brief: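 After 24 h dosing of transfected HepG2 cells, total RNA was reverse-transcribed, reporter sequences PCR-amplified, 6-FAM labelled by primer extension and HpaI-digested before capillary electrophoresis. Signal increase over DMSO was fitted.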

[7] = biological target: Nuclear receptor subfamily 4 group A member 2 (Homo sapiens) (UniProt P43354); assay: ATG_NURR1_TRANS: Attagene TRANS-FACTORIAL HepG2 Assay for human Nuclear Receptor Related Protein 1 (NURR1) (AID 2282985); details: HepG2 Attagene TRANS reporter, mRNA readout
Method in brief: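 Chimeric NR-Gal4 fusion activity measured in HepG2 after 24 h treatment. Reporter transcripts detected by RT-PCR and capillary electrophoresis fluorescence; positive-direction curve fitting against DMSO.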

[8] = biological target: Transcriptional activator Myb (Homo sapiens) (UniProt P10242); assay: ATG_Myb_CIS: Attagene CIS-FACTORIAL HepG2 Assay for human Myeloblastosis (Myb) Proto-Oncogene Transcription Factor (AID 2282986; active = hit-call score of the fitted dose curve at least 0.9, where 1 is the maximum; inactive = score below 0.9); details: HepG2 Attagene CIS-FACTORIAL Myb reporter transcription; actives raise or lower the signal
Method in brief: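 Using HepG2 liver cells bearing transiently transfected cis-promoter reporter constructs, the assay measures induction or loss of reporter mRNA after 24 hours of dosing. Detection used fluorescently labeled RT-PCR products separated by capillary electrophoresis.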

[9] = biological target: Hepatocyte nuclear factor 4-alpha (Homo sapiens) (UniProt P41235); assay: ATG_HNF4a_TRANS: Attagene TRANS-FACTORIAL HepG2 Assay for human Hepatocyte Nuclear Factor 4 alpha (HNF4a) (AID 2282982); details: HepG2 HNF4a transactivation reporter, mRNA readout
Method in brief: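 In this trans-factorial format, a chimeric HNF4a-GAL4 fusion drives a GAL4-UAS reporter in transfected HepG2 liver cells. After 24 h treatment, reporter mRNA induction is measured by RT-PCR with capillary electrophoresis, relative to DMSO.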

[10] = biological target: Estrogen-related receptor gamma (Homo sapiens) (UniProt P62508); assay: ATG_ERRg_TRANS: Attagene TRANS-FACTORIAL HepG2 Assay for human Estrogen-Related Receptor gamma (ERRg) (AID 2282977); details: HepG2 Attagene TRANS reporter, ERRg transactivation;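 note: hits increase reporter signal over DMSO so potencies reflect activators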
Method in brief: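 Induction of reporter transcripts through a chimeric NR-Gal4 protein is quantified in transfected human HepG2 liver cells after 24 h chemical exposure, using RT-PCR with capillary electrophoresis detection and DMSO as baseline.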

Measured: AC50

Chain of Transcriptional activator Myb (Homo sapiens) (P10242 whole entry, looked up): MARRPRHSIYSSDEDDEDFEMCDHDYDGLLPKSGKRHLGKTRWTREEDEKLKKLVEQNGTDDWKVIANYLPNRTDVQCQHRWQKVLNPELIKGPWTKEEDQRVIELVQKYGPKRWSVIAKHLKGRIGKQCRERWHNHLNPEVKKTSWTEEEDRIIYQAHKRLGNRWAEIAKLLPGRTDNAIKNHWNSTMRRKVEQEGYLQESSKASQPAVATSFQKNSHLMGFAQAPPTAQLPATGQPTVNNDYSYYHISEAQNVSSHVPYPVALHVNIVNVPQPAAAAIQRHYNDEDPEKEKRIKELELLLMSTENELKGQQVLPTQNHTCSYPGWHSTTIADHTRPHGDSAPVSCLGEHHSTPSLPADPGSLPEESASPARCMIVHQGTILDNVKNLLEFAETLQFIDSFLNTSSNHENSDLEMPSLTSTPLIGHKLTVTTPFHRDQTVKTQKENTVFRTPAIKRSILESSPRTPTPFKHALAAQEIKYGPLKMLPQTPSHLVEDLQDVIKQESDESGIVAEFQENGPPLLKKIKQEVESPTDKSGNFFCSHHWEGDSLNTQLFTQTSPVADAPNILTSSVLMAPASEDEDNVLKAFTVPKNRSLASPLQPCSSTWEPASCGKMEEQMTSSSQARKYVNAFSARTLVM
Chain of Bile acid receptor (Homo sapiens) (Q96RI1 whole entry, looked up, the tested form may be a part): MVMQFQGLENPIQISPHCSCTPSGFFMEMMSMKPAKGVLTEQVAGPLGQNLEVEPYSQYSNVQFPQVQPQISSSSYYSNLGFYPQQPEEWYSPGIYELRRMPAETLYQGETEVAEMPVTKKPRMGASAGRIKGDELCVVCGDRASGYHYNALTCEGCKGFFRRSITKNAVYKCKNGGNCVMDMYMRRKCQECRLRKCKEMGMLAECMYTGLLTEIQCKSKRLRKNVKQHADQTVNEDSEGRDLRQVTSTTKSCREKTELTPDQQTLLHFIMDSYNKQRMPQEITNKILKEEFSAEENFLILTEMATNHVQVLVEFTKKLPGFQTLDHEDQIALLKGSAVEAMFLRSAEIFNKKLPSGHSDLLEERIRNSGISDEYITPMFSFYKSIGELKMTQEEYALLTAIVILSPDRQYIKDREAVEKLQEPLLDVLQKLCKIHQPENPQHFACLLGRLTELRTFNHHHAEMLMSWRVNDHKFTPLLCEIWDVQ
Chain of Oxysterols receptor LXR-alpha (Homo sapiens) (Q13133 whole entry, looked up): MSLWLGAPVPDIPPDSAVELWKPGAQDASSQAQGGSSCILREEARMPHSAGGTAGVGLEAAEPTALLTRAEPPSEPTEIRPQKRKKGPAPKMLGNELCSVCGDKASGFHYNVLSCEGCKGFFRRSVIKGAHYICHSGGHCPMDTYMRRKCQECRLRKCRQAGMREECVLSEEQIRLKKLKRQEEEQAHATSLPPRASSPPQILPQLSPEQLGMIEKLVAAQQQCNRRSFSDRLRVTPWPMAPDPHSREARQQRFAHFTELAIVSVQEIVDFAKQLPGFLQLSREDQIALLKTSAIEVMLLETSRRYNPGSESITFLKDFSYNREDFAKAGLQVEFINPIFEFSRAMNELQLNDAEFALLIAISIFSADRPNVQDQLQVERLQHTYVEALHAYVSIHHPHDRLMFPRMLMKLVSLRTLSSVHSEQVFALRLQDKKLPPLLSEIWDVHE
Chain of Glucocorticoid receptor (Homo sapiens) (P04150 whole entry, looked up, the tested form may be a part): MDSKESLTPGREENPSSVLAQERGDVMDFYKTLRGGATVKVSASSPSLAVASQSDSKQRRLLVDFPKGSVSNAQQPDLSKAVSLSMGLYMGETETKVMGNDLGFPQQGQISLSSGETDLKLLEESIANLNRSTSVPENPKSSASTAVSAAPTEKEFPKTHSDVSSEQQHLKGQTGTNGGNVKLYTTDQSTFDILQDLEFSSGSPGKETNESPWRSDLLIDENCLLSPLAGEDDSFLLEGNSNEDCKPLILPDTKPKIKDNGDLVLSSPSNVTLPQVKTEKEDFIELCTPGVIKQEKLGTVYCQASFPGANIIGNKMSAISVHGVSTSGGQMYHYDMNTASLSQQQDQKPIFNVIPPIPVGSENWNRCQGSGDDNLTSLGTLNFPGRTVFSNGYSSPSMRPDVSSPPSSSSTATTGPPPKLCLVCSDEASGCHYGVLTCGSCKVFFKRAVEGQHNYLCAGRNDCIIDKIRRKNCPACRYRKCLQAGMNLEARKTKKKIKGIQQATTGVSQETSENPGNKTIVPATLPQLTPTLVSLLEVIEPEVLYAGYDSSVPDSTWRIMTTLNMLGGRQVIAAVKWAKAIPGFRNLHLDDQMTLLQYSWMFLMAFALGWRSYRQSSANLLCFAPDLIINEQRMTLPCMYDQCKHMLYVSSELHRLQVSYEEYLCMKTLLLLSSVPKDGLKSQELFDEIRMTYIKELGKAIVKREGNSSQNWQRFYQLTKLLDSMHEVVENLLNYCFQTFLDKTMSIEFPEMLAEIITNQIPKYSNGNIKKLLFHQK
Chain of Oxysterols receptor LXR-beta (Homo sapiens) (P55055 whole entry, looked up, the tested form may be a part): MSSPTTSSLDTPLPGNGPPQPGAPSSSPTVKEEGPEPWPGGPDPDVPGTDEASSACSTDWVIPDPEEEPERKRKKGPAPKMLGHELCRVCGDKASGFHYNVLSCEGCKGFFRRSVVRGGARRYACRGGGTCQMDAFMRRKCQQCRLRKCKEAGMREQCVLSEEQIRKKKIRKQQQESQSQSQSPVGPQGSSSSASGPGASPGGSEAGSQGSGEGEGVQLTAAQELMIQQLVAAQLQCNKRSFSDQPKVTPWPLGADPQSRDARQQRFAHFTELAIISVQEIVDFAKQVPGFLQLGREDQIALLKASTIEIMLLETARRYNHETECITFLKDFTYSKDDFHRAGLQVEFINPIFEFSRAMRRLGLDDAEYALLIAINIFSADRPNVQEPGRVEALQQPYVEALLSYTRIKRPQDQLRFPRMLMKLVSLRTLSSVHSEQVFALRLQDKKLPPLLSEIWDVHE
Chain of Estrogen-related receptor gamma (Homo sapiens) (P62508 whole entry, looked up, the tested form may be a part): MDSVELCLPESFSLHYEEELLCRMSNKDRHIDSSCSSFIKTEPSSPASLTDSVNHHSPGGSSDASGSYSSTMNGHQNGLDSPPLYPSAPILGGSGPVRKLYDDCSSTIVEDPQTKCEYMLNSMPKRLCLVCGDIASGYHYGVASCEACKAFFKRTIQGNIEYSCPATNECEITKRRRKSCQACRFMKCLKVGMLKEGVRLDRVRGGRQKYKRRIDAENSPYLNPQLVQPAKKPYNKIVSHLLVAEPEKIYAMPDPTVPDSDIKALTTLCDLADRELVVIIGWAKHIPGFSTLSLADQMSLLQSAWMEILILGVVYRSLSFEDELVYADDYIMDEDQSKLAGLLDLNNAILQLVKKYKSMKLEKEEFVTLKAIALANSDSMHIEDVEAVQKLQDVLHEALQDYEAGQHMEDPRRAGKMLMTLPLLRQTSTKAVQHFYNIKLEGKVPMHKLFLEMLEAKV
Chain of Nuclear receptor subfamily 4 group A member 2 (Homo sapiens) (P43354 whole entry, looked up, the tested form may be a part): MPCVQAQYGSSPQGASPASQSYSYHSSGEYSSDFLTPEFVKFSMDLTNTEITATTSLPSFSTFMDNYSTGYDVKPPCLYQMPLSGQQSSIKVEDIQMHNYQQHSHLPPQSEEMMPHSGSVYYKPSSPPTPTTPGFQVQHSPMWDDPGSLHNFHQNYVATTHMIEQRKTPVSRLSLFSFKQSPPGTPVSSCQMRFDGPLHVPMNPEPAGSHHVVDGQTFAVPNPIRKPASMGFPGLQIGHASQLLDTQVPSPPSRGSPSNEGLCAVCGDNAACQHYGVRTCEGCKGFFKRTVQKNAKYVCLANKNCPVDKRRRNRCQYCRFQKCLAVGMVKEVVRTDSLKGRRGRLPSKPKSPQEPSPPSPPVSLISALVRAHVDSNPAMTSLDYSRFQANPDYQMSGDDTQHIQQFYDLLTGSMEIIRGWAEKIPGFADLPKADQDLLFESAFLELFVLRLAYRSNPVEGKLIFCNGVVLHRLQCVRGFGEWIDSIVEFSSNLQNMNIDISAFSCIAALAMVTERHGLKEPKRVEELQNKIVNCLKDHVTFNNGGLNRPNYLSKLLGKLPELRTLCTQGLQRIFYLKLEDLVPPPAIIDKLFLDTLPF
Chain of Hepatocyte nuclear factor 4-alpha (Homo sapiens) (P41235 whole entry, looked up, the tested form may be a part): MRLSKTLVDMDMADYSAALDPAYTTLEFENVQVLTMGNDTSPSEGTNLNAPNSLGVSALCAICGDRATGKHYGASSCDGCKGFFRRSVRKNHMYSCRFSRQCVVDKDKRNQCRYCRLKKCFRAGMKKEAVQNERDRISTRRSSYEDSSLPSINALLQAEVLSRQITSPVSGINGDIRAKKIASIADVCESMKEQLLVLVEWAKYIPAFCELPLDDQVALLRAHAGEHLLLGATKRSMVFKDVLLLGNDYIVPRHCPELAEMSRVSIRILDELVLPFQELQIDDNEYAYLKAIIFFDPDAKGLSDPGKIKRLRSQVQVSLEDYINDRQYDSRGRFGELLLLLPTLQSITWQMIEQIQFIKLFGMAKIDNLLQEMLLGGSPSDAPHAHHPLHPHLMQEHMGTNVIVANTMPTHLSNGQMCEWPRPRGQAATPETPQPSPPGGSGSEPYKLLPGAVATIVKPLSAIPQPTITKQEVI

OCCC(F)(F)C(F)(F)C(F)(F)C(F)(F)C(F)(F)C(F)(F)F
not listed: [9] | [10]
inactive: all other assays above

CCN(CC)CCNc1ccc(CNC=O)c2sc3ccc(OC)cc3c(=O)c12
inactive: [9] | [5] | [6] | [8]
active: [1] 1850 nM | [2] 2440 nM | [3] 1260 nM | [4] 1570 nM | [7] 0.771 µM

COCC(C)O (centres undefined)
not listed: [2] | [9]
inactive: all other assays above

O=C(O)c1ccccc1C(c1ccc(O)cc1)c1ccc(O)cc1
not listed: [2]
inactive: all other assays above

CCCCCCCCCCCCN1CCCC1=O
inactive: [1] | [2] | [4] | [6] | [8]

CCCCCCCC(=O)O
inactive: [1] | [4] | [9] | [5] | [7] | [8]

CC(C)(C)CC(C)(C)c1ccc(O)c(-n2nc3ccccc3n2)c1
inactive: [2] | [5] | [8]

Nc1cccc2c(N)cccc12
inactive: [1] | [2] | [4] | [6] | [7] | [8]

C#C[C@]1(O)CC[C@H]2[C@@H]3CCC4=CC(=O)CC[C@@H]4[C@H]3CC[C@@]21C
inactive: [1] | [5] | [7] | [8]

CCc1ccc(CCOc2ccc(CC3SC(=O)NC3=O)cc2)nc1 (centres undefined)
inactive: [1] | [3] | [4] | [9] | [8]

C=C(C)C(=O)OCCC(F)(F)C(F)(F)C(F)(F)C(F)(F)C(F)(F)C(F)(F)F
inactive: [1] | [2] | [4] | [6] | [7] | [8]

CCCCC(CC)COC(=O)CCCCC(=O)OCc1ccccc1 (centres undefined)
inactive: [4] | [5] | [8]

CC[C@H](C)[C@@H](C(=O)O)n1sc2ccccc2c1=O
inactive: [9] | [6] | [7] | [8]

CCCCOCCO
inactive: [5] | [8]

O=C(OCCOCCOC(=O)c1ccccc1)c1ccccc1
inactive: [2] | [3] | [4] | [9] | [5] | [8]

c1ccc2c(c1)Cc1ccccc1-2
inactive: [2] | [5] | [8]

CCOC(=O)CC(O)(CC(=O)OCC)C(=O)OCC
inactive: [1] | [3] | [9] | [5] | [6] | [8]

CC(O)C(=O)O (centres undefined)
not listed: [1] | [7] | [10]
inactive: all other assays above

c1ccc2c(c1)ccc1ccccc12
inactive: [1] | [2] | [4] | [5] | [6] | [8]

CCCCCCCCCCCCCCCS(=O)(=O)Oc1ccccc1
inactive: [2] | [4] | [9] | [5] | [8]

CCC(C)(C)C1CCC(O)CC1 (centres undefined)
not listed: [1] | [2] | [10]
inactive: all other assays above

Cc1cc(C)c(O)c(C)c1
inactive: [1] | [2] | [9] | [5] | [6] | [8]

Cc1oc(-c2ccccc2)nc1CCOc1ccc(C[C@H](Nc2ccccc2C(=O)c2ccccc2)C(=O)O)cc1
active: [7] 19.9 µM
inactive: [1] | [5] | [6] | [8]

C[C@@H]1C[C@H]2[C@@H]3CCC4=CC(=O)C=C[C@]4(C)[C@@]3(F)[C@@H](O)C[C@]2(C)[C@@]1(O)C(=O)COP(=O)(O)O
inactive: [3] | [4] | [5] | [6] | [7] | [8]

CN1CCN(c2ccccc2/C=C2\SCCN(c3ccc(Cl)c(Cl)c3)C2=O)CC1
inactive: [5] | [7] | [8]

COc1ccc([N+](=O)[O-])cc1N
inactive: [1] | [9] | [8]

COCC(C)OCC(C)O (centres undefined)
inactive: [2] | [9] | [5] | [8]

CC(C)CCCCCCOC(=O)CCCCC(=O)OCCCCCCC(C)C
inactive: [3] | [5] | [8]

NCC(F)(F)C(F)(F)C(F)(F)C(F)(F)C(F)(F)C(F)(F)C(F)(F)F
inactive: [1] | [2] | [9] | [5] | [7] | [8]

Oc1cc2ccccc2c2ccccc12
active: [5] 50800 nM
inactive: [1] | [3] | [4] | [5] | [6] | [7] | [8]

O=C(O)Cc1cc(I)c(Oc2cc(I)c(O)c(I)c2)c(I)c1
active: [7] 23.6 µM
not listed: [2] | [10]
inactive: all other assays above

CC1=C(/C=C/C(C)=C/C=C/C(C)=C/C(=O)O)C(C)(C)CCC1
active: [7] 57.2 nM and 278 nM
not listed: [2] | [9] | [10]
inactive: all other assays above

ClC1=C(Cl)C(Cl)(Cl)C(Cl)=C1Cl
inactive: [1] | [3] | [4] | [9] | [5] | [6] | [7] | [8]
active: [8] 13600 nM

CN1CCC[C@H]1c1cccnc1
inactive: [4] | [9] | [5] | [6] | [8]

CCCCCCCCC(=O)O
inactive: [4] | [9] | [5] | [6] | [7] | [8]

COC(=O)CCCCC(=O)OC
inactive: [1] | [2] | [5] | [6] | [7] | [8]
